# Compounds with a hit are over-represented: about 3.5% of the library has one in this group of screens.
# mHTT-CaM PPI inh – disrupts binding of mutant huntingtin to calmodulin | 190,000 tested, 3.6% active | AlphaScreen His-mHTT/GST-CaM binding, luminescence | P42858 | AID 1671202 | inhibition, % at 15 µM;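 also: 0% = both proteins with DMSO and 100% = one protein alone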
# Pf apPOL block – Pf-apPOL DNA polymerase inhibition; Recombinant Pf-apPOL, molecular beacon fluorescence, 1.5 h; 210,000 tested, 0.25% active; inhibition, % at 10 µM
# Numbers without * were called inactive; / = no result given. Rule as the data show it: active = inhibition above about 50%; inactive = the rest.
SMILES,mHTT-CaM PPI inh,Pf apPOL block
CC(=O)N1CCc2[nH]c3ccc(C(=O)NCCc4ccc(F)cc4)cc3c2C1,52*,-8
CC1(C)CC(=O)C(C(=N)NC(=O)c2ccccc2)=C(O)C1,1,1
Cc1ccc(-c2nc(C(=O)NCc3ccc(F)cc3)cs2)n1C,85*,-5
COc1cccc(NC(c2ccccn2)c2ccc3cccnc3c2O)c1 (stereo not given),99*,-6
Cc1cc(O)c(C(C)(C)C)cc1S(=O)c1cc(C(C)(C)C)c(O)cc1C,68*,/
CC(C)(C)CC(C)(C)c1ccc(OCC(O)CN2CCCC2)cc1 (stereo not given),100*,-6
CCCCOc1ccc(Cc2c(Cl)nc(SC)nc2NC)cc1,-3,-3
Cc1ccc(C(=O)N2CCC(CCNS(=O)(=O)c3c(C)cc(C)cc3C)CC2)cc1,45,2
COc1cc(Nc2nc(-c3cc(C)ccc3C)cs2)c(OC)cc1Cl,74*,-1
COc1ccc([C@H]2C=C3CNS(=O)(=O)[C@H]3C[C@H]2OC(=O)c2ccc(C(F)(F)F)cc2)cc1,100*,-10
COc1cc(OC)c(OC)cc1/C=C1\NC(=O)N(Cc2ccc(Cl)cc2)C1=O,-1,-9
O=[N+]([O-])c1ccc(Cl)c(Nc2nc3nonc3nc2Nc2cc([N+](=O)[O-])ccc2Cl)c1,98*,/
CCCNc1nc(CC)nc2c1cnn2-c1ccc(OC)cc1,-2,0
O=C(c1cccc(F)c1)N1CCCC(c2nc(-c3ccccc3)n[nH]2)C1 (stereo not given),-4,-2
Cc1ccc(-n2nc3c(c2NC(=O)c2ccc(Br)o2)CS(=O)(=O)C3)cc1,13,-4
N#CC1=C(N)Oc2n[nH]c(-c3cccc([N+](=O)[O-])c3)c2C1c1ccc(O)cc1 (stereo not given),14,7
CCN1c2cc(F)ccc2C(=O)NC12CCN(C(=O)c1ccc(C)cc1)CC2,-8,1
CCOc1ccc(C2C3=C(CCCC3=O)Nc3ncnn32)cc1 (stereo not given),-7,-1
CCn1nc(C(=O)N2CCCC2)cc1-c1ccc(OC)cc1,-1,-5
Cn1cc(-c2noc(-c3ccoc3)n2)ccc1=O,-7,0
COc1ccc2oc(C)c(C(=O)O)c2c1,0,3
c1ccc(-c2csc(Nc3ncccn3)n2)nc1,98*,-1
C=C1CCN([C@H](C(=O)NCc2ccc(Cl)c(Cl)c2)C(C)C)S(=O)(=O)c2ccccc21,74*,-5
COCC(C)NS(=O)(=O)c1ccc([N+](=O)[O-])cc1 (stereo not given),-9,1
CCc1noc(-c2cccnc2N2CCCN(C(=O)Cc3ccccc3OC)CC2)n1,8,-21
SMILES,mHTT-CaM PPI inh,Pf apPOL block
CC[N+]1(CC(O)COc2ccc(C(C)(C)CC(C)(C)C)cc2)CCCC1 (stereo not given),84*,-1
O=C(C1CCCN(c2nnc3ccc(C(F)(F)F)cn23)C1)N1CCCCC1 (stereo not given),15,-1
COc1ccc(CNC(=O)c2ccccc2F)cc1,0,4
O=C1Nc2ccc(Br)cc2/C1=C\c1c(Cl)cccc1Cl,100*,3
CCc1ccc(C2CC(c3ccccc3F)n3ncnc3N2)cc1 (stereo not given),26,-2
O=C1CC(c2cccc([N+](=O)[O-])c2)CC2=C1C(c1ccc(Cl)cc1)Nc1ccccc1N2 (stereo not given),58*,12
COc1cc(OC)c(OC)cc1CN1CCc2nc(Nc3ccc(F)cc3)ncc2C1,70*,-4
CCOc1cccc(C2CC(c3ccc(C)cc3)=NC3(CCN(C(C)=O)CC3)N2)c1O (stereo not given),21,1
Cc1ccccc1NC(=O)N1CCC2(CC1)Nc1cc(F)ccc1-n1cccc12,35,-5
Cc1ccc(C)c(Cc2c(C)nc3c(C(=O)NC4CC4)cnn3c2C)c1,53*,-6
COC(=O)c1cnc2nc(C)ccc2c1Nc1ccc(Cl)cc1,62*,-8
COc1ccc(C2=CC(c3cccc(OC)c3OC)n3ncnc3N2)cc1 (stereo not given),-2,-6
CC(=O)Nc1ccc(Nc2ncc([N+](=O)[O-])cc2[N+](=O)[O-])cc1,8,7
CC(=O)Nc1ccccc1-c1nc2ccccc2s1,-34,-8
COc1ccc(C(=O)NCC#CCN2CCc3ccccc3C2)c(OC)c1,21,1
COc1ccc(C2CC(c3ccccc3OC)n3nc(N)nc3N2)cc1 (stereo not given),2,-4
CC1=NN(C(=O)CCCc2ccccc2)C(O)(c2ccc(Br)cc2)C1 (stereo not given),58*,1
CC(C)(C)CC(=O)N1CCC(CCOCc2cccc(F)c2)CC1,-6,-2
COc1ccccc1C(=O)N1CCCC(c2ccnc(-c3cccc(F)c3)n2)C1 (stereo not given),51*,-4
COc1cc(-c2cc(OC)c3c(C)oc(C)c3c(=O)c2)ccc1O,35,-3
CC(C)(C)N=C1Nc2ccccc2NC12CCCN(C(=O)c1ccccc1)C2 (stereo not given),82*,-5

# High-throughput results from PubChem BioAssay.
